Reference: ChEMBL document CHEMBL4888484, “Replenishing the malaria drug discovery pipeline: Screening and hit evaluation of the MMV Hit Generation Library 1 (HGL1) against asexual blood stage Plasmodium falciparum ,using a nano luciferase reporter read-out” (2022)
About 540 (0.36%) of roughly 150,000 compounds showed an effect of 50% or more. The list comes from a sample in which strong results are over-represented; it also holds similar structures and randomly drawn compounds.

test system: Plasmodium falciparum; experiment: Primary screen in NF54 nanoGlo assay, in single point, at 2uM, 72h; a lower Z score goes with more inhibition; type: functional, Erythrocyte; conditions: timepoint 72 hour

SMILES	% Inhibition [%]	Z score
O=C(Nc1ccc(-c2onc3c2CCCC3)cc1)c1c(Cl)cc(Cl)cc1Cl	-2	0.3
CCC(C(=O)Nc1ccc2c(c1)CN(CCc1ccc(OC)c(OC)c1)C(=O)C(C)O2)c1ccccc1 (stereo unspecified)	91	-17.08
CCCCn1c(NC(=O)c2ccccc2Cl)c(S(=O)(=O)c2ccccc2)c2nc3ccccc3nc21	-7	0.7
CC(=O)c1cc(Br)ccc1NCC(=O)N(C)CCC#N	-26	2.93
COc1ccc(Cl)cc1C(=O)Nc1ccnn1C[C@H]1CCOC1	3	-0.37
Cc1cc(-c2c(C)sc(C)c2S(=O)(=O)N2CCOCC2)on1	-8	1.45
Cc1ncsc1CCN(C)CCn1cc[nH]c1=O	-15	3.22
CN(C)C1(CC2CC2)CCN(Cc2cccc(C#N)c2)CC1	-3	0.54
O=S(=O)(c1cccc(Cl)c1)N1CCc2nc(N3CCCCC3)nc(Oc3ccccc3)c2C1	53	-13.31
O=C(Nc1cccc2cccnc12)c1csnn1	6	-1.1
Cc1ccc(S(=O)(=O)Nc2c(S(=O)(=O)c3ccc(C)cc3)c3nc4ccccc4nc3n2CCC(C)C)cc1	85	-10.94
CC(=O)N[C@H]1C[C@@H](c2cc(NCCCc3cccnc3)nc(C)n2)C1	-15	2.91
Cc1ccc([C@H](C)NC(=O)CCc2ccc3[nH]cnc3c2)cc1	-2	0.33
N#C[C@@]1(c2ccccc2OCc2ccccc2)CCC(=O)N1Cc1ccccc1	-10	1.37
COCCCn1c(NS(=O)(=O)c2ccccc2)c(S(=O)(=O)c2ccc(C)cc2)c2nc3ccccc3nc21	43	-9.12
Cc1ncc2ncccc2c1Br	-4	0.8
Cc1ccc(S(=O)(=O)c2c(NS(=O)(=O)c3ccc(F)cc3)n(CCc3ccccc3)c3nc4ccccc4nc23)cc1	98	-8.73
NC(=O)C1CCN(CCC(=O)N2CCc3cc4ccc3[C@@H]2c2cccc(c2)OCCCNC(=O)c2cc(ccc2O)O4)CC1	92	-17.59
CC(C)CC[C@@H](CCNCCN(C)C)c1ccc(Cl)cc1	90	-10.16
CCOc1ccc(-c2cn(Cc3ccncc3)nn2)cc1Cl	-10	2.05
CC(NCC1CS(=O)(=O)c2ccccc21)[C@@H]1C[C@H]1C1CC1 (stereo partly specified)	-3	0.41
CC(=O)Nc1ccc(S(=O)(=O)NC2(c3nc(C)no3)CCCCC2)cc1	-3	0.55

SMILES	% Inhibition [%]	Z score
O=C(COc1ccc(Br)cc1)N1CCN(S(=O)(=O)c2ccc3ccccc3c2)CC1	-3	0.36
O=C(NC1CC1)c1ccccc1C(=O)c1ccc(F)cc1	-8	1.02
O=c1c2ccccc2nc(Cc2ccccc2)n1Nc1ccccc1	-13	1.76
CCS(=O)(=O)C1CCN(Cc2cn(-c3ccc(F)c(Cl)c3)nn2)CC1	8	-0.85
c1ccc(-c2nc(NC3CCCC3)c3oc(-c4ccccc4)nc3n2)cc1	-7	0.89
Cc1nnc(COc2cccc3c2OCCO3)s1	-12	2.16
COc1cc(C(=O)Nc2cccc(-c3nc(C)cc(=O)[nH]3)c2)ccc1OCc1cscn1	-2	0.29
COc1cc2c(cc1-c1nccn1Cc1noc(C(C)C)n1)OCO2	5	-0.45
COc1cccc(C(=O)N2C[C@@H]3CC[C@H]2CN(Cc2c(C)noc2C)C3)c1	4	-0.53
Nc1n[nH]c(-c2ccc(Br)o2)n1	4	-0.5
CN(Cc1ccccc1)C(=O)c1nc2ccccc2s1	-10	1.35
Cc1nn(C)c(Cl)c1CNCc1ccc(N2CCCC2=O)cc1	-5	0.6
Cc1ccc(S(=O)(=O)N(CC(=O)N[C@@H]2C[C@H]3CC[C@@H]2C3)c2cccc(Br)c2)cc1	-15	2.16
CC(C(=O)Nc1nccs1)N1CCCC(c2ccn[nH]2)C1 (stereo unspecified)	50	-9.08
O=C1c2ccc(O)cc2C(=O)N1c1ccc(N(c2ccccc2)c2ccc(N3C(=O)c4ccc(O)cc4C3=O)cc2)cc1	8	-1.03
Cc1cc(S(=O)(=O)N(CCN(C)C)C2CCN(C)CC2)c(C)o1	-16	1.43
FC(F)[C@H](NCc1nnc(C2CC2)s1)c1ccccc1	2	-0.43
CCc1ccc([C@H]2NCCc3[nH]cnc32)nc1	55	-5.21
O=C(N[C@@H]1CN(Cc2ccc(CO)o2)CCC[C@H]1O)c1ccc(OCc2ccccc2)cc1	26	-2.94
COc1nc(-c2cccc(C(=O)NCC3CCOCC3)c2)ncc1F	70	-12.03
O=C(c1ccc2c(c1)CCC2)N1CC(O)C1	0	0
